Assay results taken from PubChem BioAssay (NCI).
The panel holds about 79,000 compounds, 15% with a hit somewhere; the sample as a whole holds those more often. Calls of active or inactive are those of the source. No stated cut-off is given here; in the data, active means growth inhibition above about 70%; inactive means the rest.

Columns and labels:
[1] = NCI Yeast Anticancer Drug Screen. Data for the rad50 strain (AID 155);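 further: 0% = growth of vehicle-only cultures of the same strain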; conditions: S. cerevisiae rad50 strain growth inhibition; at 50.0 µM; active compounds read high
Method in brief: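 Compounds were tested on a yeast strain with an engineered DNA damage repair alteration; the reported value is growth inhibition normalised to vehicle treatment.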

[2] = NCI Yeast Anticancer Drug Screen. Data for the mec2-1 strain (AID 157); conditions: S. cerevisiae mec2-1 strain, at 50.0 µM, active compounds read high
Method in brief: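 Each compound was tested on mec2-1 yeast, a strain altered in DNA damage repair or cell cycle control. Growth inhibition is reported relative to vehicle.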

[3] = NCI Yeast Anticancer Drug Screen. Data for the sgs1 mgt1 strain (AID 161);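 further: 0% = growth of cultures given vehicle only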; conditions: S. cerevisiae sgs1 mgt1 strain, at 50.0 µM, active compounds read high
Method in brief: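 Read-out: growth inhibition vs vehicle controls. Cells: mutant yeast strain deficient in DNA damage repair.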

[4] = NCI Yeast Anticancer Drug Screen. Data for the cln2 rad14 strain (AID 165);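 further: 0% = growth equal to vehicle treated cultures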; conditions: S. cerevisiae cln2 rad14 strain, at 50.0 µM, active compounds read high
Method in brief: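 Test compounds were added to cln2 rad14 yeast cultures; inhibition of growth was then determined by comparison with vehicle treatment.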

[5] = NCI Yeast Anticancer Drug Screen. Data for the bub3 strain (AID 167); conditions: S. cerevisiae bub3 mutant strain, at 50.0 µM, active compounds read high
Method in brief: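 Growth of a checkpoint-deficient yeast mutant is measured after compound exposure. Values represent inhibition relative to vehicle.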

[6] = NCI Yeast Anticancer Drug Screen. Data for the mlh1 rad18 strain (AID 175); conditions: S. cerevisiae mlh1 rad18 strain growth inhibition; at 50.0 µM; active compounds read high
Method in brief: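 Inhibition values reflect reduced growth of mutant yeast versus vehicle-treated controls following compound exposure; the mutations affect DNA damage repair.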

Measured: growth inhibition

Clc1ccccc1/C=C1\c2ccc(Br)cc2-c2cccc[n+]21
active: [1] 92.1% | [2] 95.8% | [3] 95.5% | [4] 91.4% | [5] 93% | [6] 95.7%

Cn1c2c(c(=O)n(C)c1=O)CCC(=O)N2
inactive: [1] 4.95% | [2] 0.7% | [3] -6.5% | [4] -32.6% | [5] -2.4% | [6] -9.4%

O=P1(c2ccccc2)c2ccccc2CCc2ccccc21
inactive: [1] 18% | [2] 2.75% | [3] 21.8% | [4] 22.1% | [5] 2.25% | [6] 8.35%

COc1cccc(-n2cnc3c(=O)[nH]cnc32)c1
inactive: [1] -18.7% | [2] -13.3% | [3] -10.9% | [4] -34.9% | [5] -5.65% | [6] -40%

O=c1ccc2c(O)cc(O)cc2o1
inactive: [1] -8.9% | [2] -5.9% | [3] -13.7% | [4] 5.05% | [5] 8.35% | [6] -8.5%

C/C(=N\Nc1cc(C)nc2cc3c(cc12)OCO3)c1cn(C)n(-c2ccccc2)c1=O
inactive: [1] 19.9% | [2] 54.5% | [3] 21.6% | [4] 34.9% | [5] 12.4% | [6] 39.1%

N#Cc1cc(N2CCCCC2)ccc1[N+](=O)[O-]
inactive: [1] 2.6% | [2] -8.35% | [3] -6.2% | [4] -18.1% | [5] -4.5% | [6] -0.4%

C=C(C)C(C)(C)n1[nH]c(=O)n(-c2ccccc2)c1=O
inactive: [1] 13.2% | [2] -0.05% | [3] -0.3% | [4] -23.1% | [5] -13.4% | [6] 0%

COc1ccc(C(O)/C(=C/n2ccnc2)c2ccccc2)cc1OC (stereo unspecified)
inactive: [1] -23.8% | [2] -17.8% | [3] -15.6% | [4] -5.85% | [5] -7.65% | [6] -25.2%

COC(=O)c1cc2c(cc1CC1Cc3cc4c(cc3C1=O)CCC4)CCC2 (stereo unspecified)
inactive: [1] -16.1% | [2] -42.3% | [3] -10.4% | [4] 9.3% | [5] 19.6% | [6] 1.65%

CCOC(=O)C/C(C)=C1/N=C(c2ccccc2)OC1=O
inactive: [1] 28.9% | [2] 7.85% | [3] 23.2% | [4] 14.8% | [5] 37% | [6] 30.8%

Cn1c(=O)c2[nH]c(SCCN3CCOCC3)nc2n(C)c1=S
inactive: [1] -23.4% | [2] -47.2% | [3] -25.6% | [4] 14.2% | [5] -66.2% | [6] -4.95%

COc1cnnc2ccccc12
inactive: [1] 12.8% | [2] 3.2% | [3] 4.6% | [4] -2.35% | [5] -0.9% | [6] 14.3%

NN1C(=O)CC(c2cccc(Cl)c2)C1=O (stereo unspecified)
inactive: [1] 1.7% | [2] 4.55% | [3] -2.4% | [4] 21.9% | [5] -2.6% | [6] 32.3%

Fc1ccc(C2SCc3nc4ccccc4n32)cc1F (stereo unspecified)
inactive: [1] -49.9% | [2] -1.3% | [3] 24.3% | [4] 1.25% | [5] -13.8% | [6] 18.6%

COC1=CC(=O)C2CC=C(C)CC2(C)C1=O (stereo unspecified)
inactive: [1] -7.9% | [2] -12.4% | [3] -16.6% | [4] 18% | [5] -0.05% | [6] -3.8%

COc1cc(C2c3cc4c(cc3OC(NNC(N)=S)C2C)OCO4)cc(OC)c1OC (stereo unspecified)
inactive: [1] -4% | [2] -17.4% | [3] 2.5% | [4] -0.2% | [5] 6.95% | [6] -9.9%

c1cc2c3c(cccc3c1)-c1nc3c(ccc4ccccc43)nc1-2
inactive: [1] -0.15% | [2] 22.8% | [3] 19.6% | [4] 11.6% | [5] 10.4% | [6] 12.3%

O=S(=O)(O)c1cc(O)c2ccc3c(S(=O)(=O)O)cc(S(=O)(=O)O)c4ccc1c2c34
inactive: [1] -11.7% | [2] -23.1% | [3] -2.85% | [4] 6.8% | [5] 10.6% | [6] 3.75%

NC(=O)[N+](=CC(=S)Nc1ccccc1Cl)C(N)=O
inactive: [1] -43.3% | [2] -43.5% | [3] -36.7% | [4] -15.8% | [5] -33.4% | [6] 34.6%

Oc1cc2c(cc1C(c1ccc(F)cc1)N1CCCC1)OCO2 (stereo unspecified)
inactive: [1] 33.1% | [2] 19.5% | [3] 39.9% | [4] -15.6% | [5] 37.9% | [6] 35.1%
